Results published in PubChem BioAssay (NCI).
Compounds without any hit were thinned out: in the full panel of roughly 83,000, 20% have a hit.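 Single-dose data. Exposure time 48 hours. Values below 10 considered active.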 A number with no mark means an inactive call. Calls of active or inactive are those of the source.

Tests used:
Assay in all cases: NCI-60 one-dose screen, 48 h (100 = growth as untreated, 0 = no growth, -100 = all killed)
Details in all cases: 10 µM unless noted
[1] = tested on: NCI-H23 lung
[2] = tested on: NCI-H322M lung
[3] = tested on: HOP-62 NSCLC
[4] = tested on: NCI-H460 lung
[5] = tested on: HOP-92 NSCLC
[6] = tested on: A549/ATCC NSCLC
[7] = tested on: 786-0 renal
[8] = tested on: DU-145 prostate
[9] = tested on: K-562 leukemia
[10] = tested on: MALME-3M melanoma
[11] = tested on: MDA-MB-231 breast
[12] = tested on: RXF 393 renal
[13] = tested on: SF-268 CNS
[14] = tested on: SF-295 CNS
[15] = tested on: SF-539 CNS
[16] = tested on: UACC-257 melanoma
[17] = tested on: M14 melanoma
[18] = tested on: HCT-15 colon
[19] = tested on: NCI-H522 lung
[20] = tested on: COLO 205 colon

| SMILES | growth [1] | growth [2] [%] | growth [3] [%] | growth [4] | growth [5] | growth [6] | growth [7] [%] | growth [8] [%] | growth [9] | growth [10] | growth [11] | growth [12] [%] | growth [13] [%] | growth [14] | growth [15] | growth [16] | growth [17] | growth [18] | growth [19] [%] | growth [20] |
| --- | --- | --- | --- | --- | --- | --- | --- | --- | --- | --- | --- | --- | --- | --- | --- | --- | --- | --- | --- | --- |
| CCCCN1CCN(c2ccc3nc(-c4ccc5nc(-c6ccc(OCC)cc6)[nH]c5c4)[nH]c3c2)CC1 | 64.1% | 82.4 | 46.2 | 75.9% | 95.9% | 86.5% | 75.3 | 68.7 | -29.1% (active) | 36% | 111% | 36.9 | 77.1 | 48.7% | 67.9% | 68.2% | 32.7% | 16.6% | – | – |
| CN1C(=O)N(C)C2(c3ccccc3)OC(=S)NC12c1ccccc1 (stereo not drawn) | 99.3% | 92 | – | 112% | 101% | 87.5% | 96.2 | 94.4 | 92.3% | 97% | 110% | 114 | 88.9 | 93.3% | 92.5% | 94.7% | 95.7% | 100% | 90.4 | 107% |
| OC(CNC1CCCCC1)Cn1c2ccc(I)cc2c2cc(I)ccc21 (stereo not drawn) | 76.6% | 75.8 | – | 70.1% | -0.53% (active) | 75% | 77.7 | 101 | 54.4% | 68.9% | 56.3% | 78.3 | 91.8 | 47.2% | 77.5% | 84.8% | 68.7% | 65.7% | 67.5 | 104% |
| COc1ccccc1N1CCN(C(CNS(=O)(=O)c2ccc(Cl)cc2)c2cccnc2)CC1 (stereo not drawn) | 96.6% | 128 | – | 77.1% | 79.5% | 90.8% | 42.4 | 85.1 | 28.4% | 60.2% | 71% | 36.3 | 90.8 | 2.26% (active) | 64.9% | 120% | 104% | 49% | 110 | 108% |
| Cc1cccc2c(=O)c3c(sc12)c(NCCCNCCO)nc1ccccc13 | 55% | 63.3 | 41.6 | 19.3% | 29.4% | 39.4% | 52.8 | 35 | -51.3% (active) | 26.9% | -1.61% (active) | 43.3 | 52.1 | 74.7% | 59.4% | 91.6% | 35.1% | 0.41% (active) | – | – |
| CCOc1c(Br)cc(C2C(C(=O)OC)=CN(C)C=C2C(=O)OC)cc1OC | 98% | 76.3 | – | 48.3% | 39.2% | 85.9% | 58.3 | 91.4 | 8.68% (active) | – | 49.4% | 64.2 | 68.1 | 24% | 94.2% | – | – | 41% | 75.9 | -88.1% (active) |
| C#CCn1cc(C=C2C(=O)NC(=O)NC2=O)c2cc(Cl)ccc21 | 90.5% | 87.6 | – | 63.1% | 88.7% | 96.1% | 106 | 87.6 | 82.6% | 98.4% | 86.2% | 72.3 | 81.1 | 92.6% | 82.5% | 94.6% | 85.1% | 82.8% | 71.7 | 123% |
| COc1cc(/C=C/C(=O)N2c3ccccc3CC2C)c(OC)c2c1OCO2 (stereo not drawn) | 90.8% | 101 | – | 98.2% | 97.4% | 89.1% | 94.9 | 94.5 | – | 101% | 92.2% | – | 97 | 83.6% | 98.3% | 100% | 90.7% | 69.8% | 81.5 | 125% |
| COC(=O)c1c2c(c(C)[n+]([O-])c1C)C(=O)C(NCc1ccc(F)c(F)c1)=CC2=O | -5.8% (active) | 13.4 | – | 4.7% (active) | 51.1% | 8.81% (active) | 48.2 | 42 | 18.4% | -70.8% (active) | -2.52% (active) | 32.2 | 12 | 18.2% | 2.45% (active) | -30% (active) | 4.33% (active) | 6.07% (active) | 22 | – |
